The results in this text go back to PubChem BioAssay.

Structures are written as SMILES. Activity calls are given as the source filed them. Unless noted, how the calls were made is not given here.

Assay [1] in a line: HepG2 liver cancer cell viability effects, profiling panel, resazurin fluorescence, 24 h, PK04 Diversity Set (AID 1172). Further: test concentration not given here. The conditions noted are these: higher = more signal. A general note: Resazurin is reduced to fluorescent resorufin, in cell work by metabolically active cells.
The nature of assay [2]: basal S. cerevisiae growth modulation, no modifier, primary screen, OD600, strain BY4716, 24 h, basal condition (AID 1173). The conditions noted are these: OD600, 24 h, higher = more signal, called active from +8 up or from −8 down.
The nature of assay [3]: MM1S myeloma cell viability, profiling panel, resazurin fluorescence, basal, 24 h, PK04 Diversity Set (AID 1174).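 Further: MM1S multiple myeloma cell line; test concentration not given here.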 The conditions noted are these: higher = more signal, called active from +8 up or from −8 down.
The target of assay [4] is Dihydroorotate dehydrogenase (quinone), mitochondrial (Plasmodium falciparum (isolate 3D7)) (UniProt Q08210). Briefly: PfDHODH enzyme inhibitors, primary screen, biochemical, C-terminal His tag, absorbance 600 nm (AID 1175).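 Further: recombinant parasite enzyme with a five histidine tag at its C terminus; test concentration not given here.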 The conditions noted are these: DCIP absorbance 600 nm, higher = more signal, called active from +8 up or from −8 down.
Dihydroorotate dehydrogenase (quinone), mitochondrial (Plasmodium falciparum (isolate 3D7)), sequence (Q08210 whole entry, looked up): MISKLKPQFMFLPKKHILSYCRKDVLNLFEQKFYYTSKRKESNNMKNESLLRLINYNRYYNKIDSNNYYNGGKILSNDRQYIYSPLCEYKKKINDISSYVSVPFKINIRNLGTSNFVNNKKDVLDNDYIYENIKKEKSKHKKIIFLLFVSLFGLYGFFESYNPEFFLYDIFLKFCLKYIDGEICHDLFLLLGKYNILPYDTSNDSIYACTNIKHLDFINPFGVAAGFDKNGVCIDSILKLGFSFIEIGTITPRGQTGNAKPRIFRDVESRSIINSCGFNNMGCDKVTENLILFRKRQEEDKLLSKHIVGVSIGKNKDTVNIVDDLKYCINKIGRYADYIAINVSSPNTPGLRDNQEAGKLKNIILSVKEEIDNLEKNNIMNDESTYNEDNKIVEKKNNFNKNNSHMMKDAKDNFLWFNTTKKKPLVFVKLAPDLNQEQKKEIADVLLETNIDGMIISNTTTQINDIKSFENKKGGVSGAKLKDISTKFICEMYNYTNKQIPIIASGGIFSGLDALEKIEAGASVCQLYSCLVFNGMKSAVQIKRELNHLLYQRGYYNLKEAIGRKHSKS
Assay [5] in a line: P. aeruginosa biofilm formation inhibitors, primary screen, strain PAO1, LB-PBS medium, absorbance 600 nm (AID 1176). Further: test concentration not given here. The conditions noted are these: P. aeruginosa PAO1 growth/biofilm, A600, 12 h; higher = more signal.
The nature of assay [6]: S. cerevisiae RM11-1a growth modifiers, primary screen, strain RM11-1a, OD600, basal, 24 h (AID 1177).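 Further: cultures grown under basal conditions with no added stressor; test concentration not given here.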 The conditions noted are these: OD600, 24 h, higher = more signal, called active from +8 up or from −8 down.
The nature of assay [7]: E. coli acrAB mutant growth effects, primary screen, E. coli filamentation inducers, strain DRC39, OD650, 24 h (AID 1178).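 Further: growth measured as culture turbidity by optical density at 650 nm; test concentration not given here.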 The conditions noted are these: higher = more signal, called active from +8 up or from −8 down.
The nature of assay [8]: E. coli acrAB mutant growth effects, primary screen, E. coli filamentation inducers, strain DRC39, OD650, 48 h (AID 1179).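 Further: screen aims at cell division blockers that make cells filament.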 The conditions noted are these: E. coli DRC39 delta-acrAB growth, higher = more signal, called active from +8 up or from −8 down.
The nature of assay [9]: RPMI8226 myeloma cell viability, profiling panel, resazurin fluorescence, basal, 24 h, PK04 Diversity Set (AID 1180).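 Further: RPMI8826 multiple myeloma cell line at 5000 cells per well; test concentration not given here.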 The conditions noted are these: higher = more signal.
In assay [10] the target is E3 ubiquitin-protein ligase XIAP (Homo sapiens) (UniProt P98170). Briefly: XIAP binders, primary screen, biophysical, small-molecule microarray, fluorescence 635 nm (AID 1181).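 Further: score merges 667 nm emission and signal to noise over triplicate slides.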 The conditions noted are these: small-molecule microarray binding, higher = more signal.
E3 ubiquitin-protein ligase XIAP (Homo sapiens), sequence (P98170 whole entry, looked up): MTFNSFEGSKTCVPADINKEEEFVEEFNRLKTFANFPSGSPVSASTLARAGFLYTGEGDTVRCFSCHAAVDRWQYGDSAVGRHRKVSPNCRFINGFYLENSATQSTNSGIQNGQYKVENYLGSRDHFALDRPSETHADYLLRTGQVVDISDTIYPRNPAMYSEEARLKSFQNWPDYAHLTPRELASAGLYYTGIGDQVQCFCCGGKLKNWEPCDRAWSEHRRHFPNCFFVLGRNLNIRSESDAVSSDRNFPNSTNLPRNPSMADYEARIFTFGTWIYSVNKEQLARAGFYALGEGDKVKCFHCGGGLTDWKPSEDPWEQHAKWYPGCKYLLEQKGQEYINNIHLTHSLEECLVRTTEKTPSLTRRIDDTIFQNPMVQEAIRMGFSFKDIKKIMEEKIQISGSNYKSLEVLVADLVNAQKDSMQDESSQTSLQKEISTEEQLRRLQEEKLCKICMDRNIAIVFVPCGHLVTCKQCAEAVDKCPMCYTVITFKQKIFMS

On to `C=CCC(OC(C)=O)[C@@H]1[C@@H](N(Cc2cccc3ccccc23)C(=O)Cc2ccc(OC)cc2)c2cc(OCCCO)ccc2N1C(=O)Cc1ccc2ccccc2c1` (stereo not given in full), for which the z-score was 0.687 in assay [1]; 0.428 (inactive) in [2]; 0.504 (inactive) in assay [3]; -0.853 (inactive) in [5]; -0.372 (inactive) in assay [6]; 0.685 (inactive) in assay [7]. Also, the z-score in assay [8] was 0.248 (inactive); in assay [9], 0.4. The composite z-score was -0.717 (inactive) in assay [4] and 0.141 in assay [10].

As to `COc1ccc([Si](C)(C)[C@@H]2[C@@H](CC(=O)N(CCO)Cc3ccccc3)O[C@]3(C(=O)N(Cc4ccc(I)cc4)c4ccccc43)[C@H]2C)cc1`, the z-score is -1.42 in assay [1]; -0.498 (inactive) in assay [2]; -2.27 (inactive) in assay [3]; 1.1 (inactive) in assay [5]; 2.45 (inactive) in assay [6]; -0.318 (inactive) in assay [7]. For the same compound, the z-score is -0.699 (inactive) in [8] and -2.52 in assay [9]. In addition, the composite z-score in [4] was 1.07 (inactive); in [10], -0.0658.

On to `CCOC(=O)C1=C[C@@H](C(C)(C)C)N(S(=O)(=O)c2ccc(C)cc2)[C@H]1c1ccc(C#N)cc1`, for which the z-score in [1] is -0.718; in [2] it was 2.25 (inactive); in assay [3] it was -0.153 (inactive); in assay [5], 0.16 (inactive); in assay [6], 1.56 (inactive); in assay [7], -0.264 (inactive). In addition, the z-score in assay [8] was -0.361 (inactive); in assay [9], -1.22. The composite z-score in assay [4] is -0.158 (inactive); in assay [10], -0.0559.

Take `CCN(CC)c1ccc(N2CC=CC34O[C@@H]5C=CCCOC(=O)C5[C@H]3C(=O)N(C(C)CO)[C@@H]4C2=O)cc1` (stereo not given in full): the z-score in assay [1] was 0.452; in [2], -0.315 (inactive); in [3], 0.172 (inactive); in assay [5], 0.398 (inactive); in assay [6], 0.126 (inactive); in assay [7], -0.491 (inactive). The z-score in [8] was -0.693 (inactive); in assay [9], 0.399. For the same compound, the composite z-score in [4] was -0.0558 (inactive); in assay [10], 0.741.

`COC(=O)[C@@]1(Cc2ccc(F)cc2)[C@H]2c3cc(C(=O)N(C)C)n(CCc4ccc(O)c(O)c4)c3C[C@H]2CN1C(=O)c1ccccc1`: the z-score in [1] was 0.515; in assay [2], 0.634 (inactive); in [3] it was -1.01 (inactive); in assay [5], -0.154 (inactive); in assay [6] it was 0.232 (inactive); in assay [7], -0.0718 (inactive). In addition, the values for the z-score in assay [8] and in assay [9] were 0.157 (inactive) and -0.834, respectively. Also, the composite z-score in [4] is -0.137 (inactive); in [10], 0.122.

For `COC(=O)[C@@]1(Cc2ccccc2)[C@H]2c3cc(C(=O)N(C)C)n(CCO)c3C[C@H]2CN1C(=O)c1ccccc1`, the z-score in [1] was -0.546; in assay [2], 1.24 (inactive); in assay [3] it was -1.28 (inactive); in assay [5] it was 0.274 (inactive); in assay [6] it was 0.329 (inactive); in assay [7], -0.751 (inactive). The values for the z-score in assay [8] and in assay [9] were -0.217 (inactive) and -1.11, respectively. Also, the composite z-score in [4] was 0.0058 (inactive); in [10], -0.0152.

Turning to `COC(=O)[C@@]1(Cc2ccc(F)cc2)[C@H]2c3cc(C(=O)N4CCCC4)n(Cc4cc(F)cc5c4OCOC5)c3C[C@H]2CN1C(=O)c1ccccc1`, the z-score in assay [1] was -1.29; in assay [2], 1.9 (inactive); in assay [3] it was -0.931 (inactive); in assay [5] it was -0.25 (inactive); in [6], 1.31 (inactive); in assay [7], 0.462 (inactive). The z-score was -1.11 (inactive) in assay [8] and -2.88 in assay [9]. For the same compound, the composite z-score in assay [4] was -0.224 (inactive); in [10], 0.334.

Take `C=C(COC)/C(=C/C[C@@H](OC(C)=O)c1ccccc1OCCO)c1cnc2ccccc2c1`: the z-score in assay [1] was -1.15; in assay [2] it was -2.19 (inactive); in [3] it was -0.975 (inactive); in assay [5], -0.104 (inactive); in [6], 0.315 (inactive); in assay [7], -1.17 (inactive). The z-score was -0.828 (inactive) in assay [8] and -0.3 in assay [9]. Further, the composite z-score in [4] was -7.89 (inactive); in assay [10], 0.0739.

As for `COc1ccc(NN2C(C(O)c3ccc(I)cc3)C=CC3C(=O)N(C4CCCCC4)C(=O)C32)cc1` (stereo not given), the z-score in [1] is 1.59; in [2], 0.0997 (inactive); in assay [3] it was 0.28 (inactive); in assay [5], 0.726 (inactive); in [6], 0.475 (inactive); in assay [7], -0.558 (inactive). Further, the z-score is 0.725 (inactive) in assay [8] and -0.313 in [9]. Besides, the composite z-score in assay [4] is 0.526 (inactive); in assay [10] it was 0.144.

In the case of `COc1ccc([Si](C)(C)[C@@H]2[C@@H](CC(=O)N3Cc4ccccc4C[C@H]3CO)O[C@]3(C(=O)N(Cc4cccc(N5CCOC5=O)c4)c4ccccc43)[C@H]2C)cc1`, the z-score was -1.02 in [1]; -0.238 (inactive) in assay [2]; -2.17 (inactive) in assay [3]; 0.79 (inactive) in assay [5]; 1.64 (inactive) in assay [6]; -0.742 (inactive) in assay [7]. Besides, the z-score in [8] was -0.655 (inactive); in assay [9] it was -2.05. Further, the values for the composite z-score in assay [4] and in [10] were 0.314 (inactive) and -0.13, respectively.

For `Cc1ccc(S[C@]2(C(=O)NCC(F)(F)F)CC(=O)N(Cc3ccccc3C(F)(F)F)[C@@H]2c2ccc(CO)cc2)cc1`, the z-score is -0.12 in assay [1]; 0.0386 (inactive) in assay [2]; -0.383 (inactive) in [3]; 0.568 (inactive) in assay [5]; -0.404 (inactive) in assay [6]; 0.334 (inactive) in [7]. Moreover, the z-score in [8] is 0.2 (inactive); in assay [9] it was -0.754. Besides, the composite z-score was -0.631 (inactive) in assay [4] and 0.0256 in assay [10].

Regarding `CCCC[C@H]1C[C@@H]1[C@@H]1N(C(C)=O)[C@H](c2cccc(OC)c2)CC12CC2`, the z-score in assay [1] was 0.527; in assay [2], -6.41 (inactive); in assay [3], 1.05 (inactive); in assay [5] it was -0.499 (inactive); in assay [6] it was 0.52 (inactive); in assay [7], -0.083 (inactive). Moreover, the z-score is -0.791 (inactive) in [8] and 1.43 in assay [9]. The composite z-score in [4] was 0.348 (inactive); in [10] it was -0.0416.

As for `C=C(C)[C@@H]1CC=C(C(O)C2C=CC3C(=O)N(C)C(=O)C3N2Nc2ccc([N+](=O)[O-])cc2[N+](=O)[O-])CC1` (stereo not given in full), the z-score was -0.902 in assay [1]; 0.522 (inactive) in assay [2]; -1.28 (inactive) in assay [3]; 0.599 (inactive) in assay [5]; 0.442 (inactive) in [6]; -0.358 (inactive) in assay [7]. Moreover, the z-score in [8] was -0.339 (inactive); in [9], -1.1. In addition, the composite z-score in assay [4] was -0.109 (inactive); in assay [10] it was 0.158.
